# From PubChem BioAssay (NCATS)
# Several values for one entry are separate records, joined by “and”; a condition that tells them apart may be missing. Identical values can stand only once. Results filed as inconclusive are left out. Values without a mark were called inactive. Activity calls are given as the source filed them. The call rests on the fitted dose curve; in most records, active means well fitted inhibition curve with a large enough effect; inconclusive means small, poorly fitted or top-dose-only effect; inactive means flat fitted curve, though single readings scatter.
# How the values were obtained:
# HEK293 = assay: Cytotoxic Profiling of Annotated Libraries Using Quantitative High-Throughput Screening (AID 1296008); settings: Five cell lines viability, CellTiter-Glo ATP luminescence, 48-72 h; max response: active compounds read low; on max response: on the % scale 0 is the no-effect control and ±100 the full control effect
# Method in brief: (§1)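 Cells exposed to compounds for 48 or 72 hr at 37 degrees Celsius. Viability read as ATP-coupled luminescence with CellTiter-Glo after 10 min at room temperature.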
# HaCat = assay: as above; settings: Five cell lines viability, CellTiter-Glo ATP luminescence, 48-72 h; max response: active compounds read low
# Method in brief: as §1
# CRL-7250 = normal cell line; assay: as above; settings: Five cell lines viability, CellTiter-Glo ATP luminescence, 48-72 h; max response: active compounds read low
# Method in brief: as §1
# KB-3-1 = assay: as above; settings: Five cell lines viability, CellTiter-Glo ATP luminescence, 48-72 h; max response: active compounds read low
# Method in brief: as §1
# NIH3T3 = assay: as above; settings: Five cell lines viability, CellTiter-Glo ATP luminescence, 48-72 h; max response: active compounds read low
# Method in brief: as §1
# W2 = assay: qHTS profiling for inhibitors of Plasmodium falciparum proliferation (AID 504749); settings: P. falciparum in erythrocytes, SYBR Green DNA, 72 h; series mostly up to 28.7 µM
# Method in brief: (§2)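 Each compound contacts P. falciparum-infected red blood cells for 72 h at 37 C; lysis buffer (Tris, EDTA, saponin, Triton X, SYBR Green I) is added and fluorescence measured next morning; values normalized to controls.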
# SC27B = assay: as above; settings: P. falciparum in erythrocytes, SYBR Green DNA, 72 h; series mostly up to 28.7 µM
# Method in brief: as §2
# TAB109 = assay: as above; settings: P. falciparum in erythrocytes, SYBR Green DNA, 72 h; series mostly up to 28.7 µM
# Method in brief: as §2
# TAB165 = assay: as above; settings: P. falciparum in erythrocytes, SYBR Green DNA, 72 h; series mostly up to 28.7 µM
# Method in brief: as §2
# Further: nearly all actives have a fitted effect of over 60% in size.
# Potency means the concentration at half of the fitted maximal effect.
compound,measurement,setting,value
CNC1CCC(N(Cc2cccc(-c3ccncc3)c2)C(=O)c2sc3c(F)ccc(F)c3c2Cl)CC1 (centres undefined),Potency,HEK293,13.2 µM (active) and 13 µM (active)
same,outcome,HaCat,inactive
CC[C@H]1OC(=O)[C@H](C)C(=O)[C@H](C)[C@@H](O[C@H]2O[C@H](C)C[C@H](N(C)C)[C@@H]2O)[C@](C)(OC)C[C@@H](C)C(=O)[C@H](C)[C@H]2N(CCCCn3cnc(-c4cccnc4)c3)C(=O)O[C@]12C,max response,CRL-7250,-7.01%
same,max response,HaCat,-0.424%
same,max response,KB-3-1,2.84%
same,max response,NIH3T3,-10.2%
CC[C@H]1OC(=O)[C@H](C)[C@@H](O[C@H]2C[C@@](C)(OC)[C@@H](O)[C@H](C)O2)[C@H](C)[C@@H](O[C@@H]2O[C@H](C)C[C@H](N(C)C)[C@@H]2O)[C@](C)(O)C[C@@H](C)CN(C)[C@H](C)[C@@H](O)[C@]1(C)O,outcome,CRL-7250,inactive
same,outcome,HaCat,inactive
same,outcome,KB-3-1,inactive
same,outcome,NIH3T3,inactive
O=c1cc(-c2ccc(O)cc2)oc2cc(O)cc(O)c12,max response,CRL-7250,-23.1%
same,max response,HaCat,-20%
same,max response,KB-3-1,3.99%
same,max response,NIH3T3,-14.4%
CN(C)CCC=C1c2ccccc2COc2ccc(CC(=O)O)cc21,outcome,CRL-7250,inactive
same,outcome,HaCat,inactive
same,outcome,KB-3-1,inactive
same,outcome,NIH3T3,inactive
CC=CCC=CCCC(=O)[C@H]1O[C@@H]1C(N)=O,outcome,CRL-7250,inactive
same,outcome,HaCat,inactive
same,max response,NIH3T3,1.26%
CCCCCNC(=O)N1CCC(CN(Cc2ccc(Cl)cc2)Cc2ccc([N+](=O)[O-])s2)C1 (centres undefined),max response,CRL-7250,-21%
same,max response,HaCat,2.36%
same,max response,NIH3T3,-17.3%
O=C(Nc1ccccc1Br)N[C@@H]1CCN(c2ccc(C(F)(F)F)cn2)C1,max response,CRL-7250,-5.42%
same,max response,HaCat,4.65%
same,max response,NIH3T3,-2.32%
CC/C(=C(\c1ccccc1)c1ccc(OCCN(C)C)cc1)c1ccccc1,Potency,W2,13.5 µM (active)
same,max response,CRL-7250,-3.24%
same,max response,HaCat,-10.4%
same,max response,KB-3-1,-11%
Nc1nc(F)nc2c1ncn2[C@@H]1O[C@H](COP(=O)(O)O)[C@@H](O)[C@H]1O,max response,HEK293,-8.85%
same,outcome,KB-3-1,inactive
O=C(NOCC(O)CO)c1cc(Br)c(F)c(F)c1Nc1ccc(I)cc1F (centres undefined),max response,HEK293,0.434%
same,max response,KB-3-1,-16.7%
COc1ccc(-c2oc3c(CC=C(C)C)c(OC4O[C@H](CO)[C@@H](O)[C@H](O)[C@@H]4O)cc(O)c3c(=O)c2OC2O[C@@H](C)[C@H](O)[C@@H](O)[C@@H]2O)cc1 (some centres undefined),Potency,HEK293,18.7 µM (active)
same,max response,NIH3T3,-16.5%
O=C(O)c1cc(O)c2c(c1)C(=O)c1cccc(O)c1C2=O,max response,HEK293,-16.6%
same,outcome,HaCat,inactive
same,max response,KB-3-1,0.608%
same,max response,NIH3T3,0.522%
CCc1ccc(C=C2SC(=S)NC2=O)cc1,max response,HEK293,-22.6%
same,max response,HaCat,-1.5%
same,max response,KB-3-1,-5.67%
same,max response,NIH3T3,-14.4%
Cc1ccc(F)c(NC(=O)Nc2ccc(-c3cccc4[nH]nc(N)c34)cc2)c1,max response,HaCat,2.26%
same,max response,NIH3T3,-7.65%
Cc1nnc(C(C)C)n1C1C[C@H]2CC[C@@H](C1)N2CC[C@H](NC(=O)C1CCC(F)(F)CC1)c1ccccc1 (some centres undefined),max response,HaCat,3.6%
same,max response,KB-3-1,3.29%
same,outcome,NIH3T3,inactive
NS(=O)(=O)c1ccc(NC2=CC(=O)c3ccccc3C2=O)cc1,outcome,HaCat,inactive
same,max response,KB-3-1,7.69%
same,max response,NIH3T3,-17.3%
Clc1ccc(C(c2ccc(Cl)cc2)n2cc[n+](CC(OCc3ccc(Cl)cc3Cl)c3ccc(Cl)cc3Cl)c2)cc1 (centres undefined),Potency,HEK293,14.8 µM (active)
same,Potency,KB-3-1,18.7 µM (active)
CNC(=O)c1ccccc1Sc1ccc2c(C=Cc3ccccn3)n[nH]c2c1,Potency,HEK293,14.8 µM (active)
same,Potency,NIH3T3,3.72 µM (active)
CC(=NNC(=S)N1CCC1)c1ccccn1,Potency,HEK293,0.0042 µM (active)
same,Potency,NIH3T3,0.0187 µM (active)
C=CCc1ccc(O)c(-c2ccc(O)c(CC=C)c2)c1,max response,HEK293,-27.3%
same,Potency,HaCat,20.9 µM (active)
same,max response,NIH3T3,-7.37%
c1ccc2c(Cc3c[nH]c4ccccc34)c[nH]c2c1,outcome,HaCat,inactive
same,max response,KB-3-1,-13.3%
COc1cc(N2CCC(N3CCN(C)CC3)CC2)ccc1Nc1ncnc(Nc2ccccc2S(=O)(=O)C(C)C)n1,Potency,HEK293,14.6 µM (active)
same,Potency,HaCat,7.31 µM (active)
same,Potency,KB-3-1,8.33 µM (active)
same,Potency,NIH3T3,3.32 µM (active) and 3.66 µM (active)
Cc1ccc([C@@H]2O[C@H](CO)[C@@H](O)[C@H](O)[C@@H]2O)cc1Cc1ccc(-c2ccc(F)cc2)s1,Potency,HEK293,14.8 µM (active)
same,outcome,HaCat,inactive
same,outcome,KB-3-1,inactive
same,outcome,NIH3T3,inactive
CCCCCN(C)CCC(O)(P(=O)(O)O)P(=O)(O)O,Potency,SC27B,inactive
same,outcome,TAB109,inactive
same,Potency,TAB165,inactive
same,Potency,W2,inactive
Nc1ncnc2c1nc(Cl)n2[C@@H]1O[C@H](CO)[C@@H](O)[C@@H]1O,max response,HEK293,0.527%
same,Potency,HaCat,14.8 µM (active)
same,Potency,NIH3T3,26.4 µM (active)
CN(C)Cc1ccc(-c2nc3cccc4c3n2CCNC4=O)cc1,max response,HaCat,-6.01% and -9.35%
same,max response,NIH3T3,-8.05% and -9.14%
C[C@]12CC[C@@H]3c4ccc(O)cc4C[C@@H](CCCCCCCCCS(=O)CCCC(F)(F)C(F)(F)F)[C@H]3[C@H]1CC[C@H]2O (some centres undefined),max response,HaCat,0.837%
same,max response,KB-3-1,4.81%
same,outcome,NIH3T3,inactive
COCCOC(=O)C1=C(C)NC2=C(C(=O)CC(c3ccccc3OC)C2)C1c1cccc(O)c1 (centres undefined),max response,HaCat,-1.34%
same,max response,KB-3-1,-11.3%
O=C(N[C@@H](c1ccccc1)[C@@H]1CCCCN1)c1cccc(C(F)(F)F)c1Cl,max response,HaCat,4.43%
same,max response,KB-3-1,-7.93%
same,max response,NIH3T3,-0.909%
CC1(C)CCC2=C(O1)c1ccccc1C(=O)C2=O,outcome,HaCat,inactive
same,max response,KB-3-1,7.27%
COc1ccc(-n2c(C)c([N+](=O)[O-])c3ccc(O)cc32)cc1,max response,HEK293,-7.19%
same,max response,HaCat,-25.5%
same,max response,KB-3-1,-1.9%
same,max response,NIH3T3,4.92%
c1ccc2c(-c3cnn4cc(-c5ccc(N6CCNCC6)cc5)cnc34)ccnc2c1,Potency,KB-3-1,3.32 µM (active)
same,max response,NIH3T3,-102%
C[C@H](NC(=O)C(=O)Nc1ccccc1C(C)(C)C)C(=O)N[C@@H](CC(=O)O)C(=O)COc1c(F)c(F)cc(F)c1F,outcome,HaCat,inactive
same,outcome,KB-3-1,inactive
same,outcome,NIH3T3,inactive
Cc1ccc(C(=O)Nc2cccc(C(F)(F)F)c2)cc1Nc1nc(-c2cccnc2)nc2c1cnn2C,Potency,HEK293,13.2 µM (active)
same,max response,KB-3-1,-14.6%
same,Potency,NIH3T3,9.35 µM (active)
CC(C)=CC[C@@H](O)C1=CC(=O)c2c(O)ccc(O)c2C1=O,outcome,HaCat,inactive
same,max response,KB-3-1,6.3%
same,max response,NIH3T3,4.11%
Oc1ccc(C2=Cc3ccc(O)cc3OC2)cc1,Potency,HEK293,9.35 µM (active)
same,Potency,KB-3-1,16.6 µM (active)
same,Potency,NIH3T3,7.43 µM (active)
